PubChem BioAssay (NCI)
Where “and” joins values, the source holds several entries; their conditions need not be identical. Equal entries are not always repeated. Compounds without any hit were thinned out: in the full panel of roughly 83,000, 20% have a hit.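 How to read the values: 0–100, growth inhibition (40 = 60% inhibited); 0, no net growth; -100 to 0, cell death (-40 = 40% of starting cells died; -100 = all dead).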 Calls of active or inactive are those of the source. The calls were made as follows: active = growth percent below 10; inactive = the rest.

Tested on: MDA-MB-468 breast
Experiment: NCI-60 one-dose screen, 48 h (100 = growth as untreated, 0 = no growth, -100 = all killed)
Conditions: 10 µM unless noted

Row | SMILES | growth
1 | COc1ccc(/C=N\Nc2ccc([N+](=O)[O-])cn2)cc1OC | 79.1% (inactive)
2 | CCOC(=O)C1=C(Nc2ccc(OC)cc2)C(N)=NC1=N | 31.9% (inactive)
3 | COc1cc(C2CC(c3ccc(Nc4nc(NCCO)nc(N5CCOCC5)n4)cc3)=NN2c2cc(Cl)cc(Cl)c2)cc(OC)c1OC (stereo not given) | 64% (inactive)
4 | O=c1c2cc(F)ccc2sc2c(NCCCNCCO)nc3ccc(F)cc3c12 | 39.7% (inactive)
5 | COc1ccc(/C=c2\c(=O)n(-c3ccccc3)c3nn4c(=O)c(=O)[nH]nc4n23)cc1 | 112% (inactive)
6 | Cc1ccc(C(=O)N/N=C/c2cccc(Oc3ccccc3)c2)cn1 | 58.6% (inactive)
7 | COc1cc2c(cc1OC)-c1ccc3cc4c(cc3c1N(CCN1CCCC1)C2)OCO4 | -5.22% (active)
8 | O=C1Nc2ccccc2/C1=C/c1cn(C(=O)c2ccc(Cl)cc2)c2ccccc12 | 97.6% (inactive)
9 | CC1=CC(=O)N(c2cccc3c(N4C(=O)C=C(C)C4=O)cccc23)C1=O | 23.6% (inactive)
10 | CC(C)(C)[C@H](OCc1cn([C@H]2C[C@@H](O)[C@@H](CO)O2)c(=O)[nH]c1=O)c1ccc(C#Cc2ccccc2)cc1[N+](=O)[O-] | 68.2% (inactive)
11 | CN(C)CCN(C)c1ccc2ncc(C#Cc3cncc(C(=O)Nc4ccc(CN5CCN(C)CC5)c(C(F)(F)F)c4)c3)n2n1 | 84.8% (inactive)
12 | O=C1Nc2ccc(Cl)cc2/C1=C\c1c(-c2ccc(Cl)cc2)nc2sc(C3CC3)nn12 | 66.4% (inactive)
13 | Cc1c(-c2noc(-c3ccc([N+](=O)[O-])cc3)n2)no[n+]1[O-] | 104% (inactive)
14 | Nc1ncnc(Nc2ccccc2)n1 | 108% (inactive)
15 | COc1ccc2c(c1)sc1nc(-c3ccccc3)c(-c3cccc4ccccc34)n12 | 11.5% (inactive)
16 | Nc1nc2c(c3cnccc13)C(c1cccc(Br)c1)Cc1cnccc1-2 (stereo not given) | -16.1% (active)
17 | CCOC(=O)c1ccc(NC(C)=O)o1 | 89.3% (inactive)
18 | O=S(=O)(NCCNc1nccc(-c2c(-c3cccc(F)c3)nc3sccn23)n1)c1ccccc1 | 43.6% (inactive)
19 | CCNC(=NCCCN(C)C)N/C(N)=N/c1nc2ccccc2s1 | 94.3% (inactive)
20 | O=C(Nc1cccc(Cn2c(=O)[nH]c3ccc(Oc4ncccn4)cc3c2=O)c1)c1cccc(F)c1 | 49.8% (inactive)
21 | Cc1ccc(=O)[nH]n1 | 103% (inactive) and 104% (inactive)
22 | CC(C)N(Cc1ccc(CN(C(=O)CCl)C(C)C)cc1)C(=O)CCl | 15.4% (inactive)
23 | COc1c(B(O)O)cccc1-c1nc2ccc3[nH]ncc3c2c2c1CCCC2 | 34% (inactive)
24 | NC1=C(/C(N)=N/O)C(c2ccccc2)c2ccc3ccccc3c2O1 (stereo not given) | -1.49% (active)
25 | COc1ccc(-c2nn(-c3cccc(NC(=O)Nc4ccc(Cl)c(C(F)(F)F)c4)c3)cc2-c2ccncc2)cc1Cl | 23.1% (inactive)
